This is an account of results in PubChem BioAssay (NCATS).

Inconclusive results are not listed. Where a call stands in place of a potency, no number is given. Calls of active or inactive are those of the source. Calls follow the shape of the dose curve; as a rule, active = well fitted cell-killing curve with a large enough effect; inconclusive = small, poorly fitted or top-dose-only effect, or effect the other way; inactive = flat fitted curve, though single readings scatter. Where a SMILES comes first, the peptide text is derived from it. The star is where a group is joined. βNA = c1ccc2cc(N*)ccc2c1; Cbz = O=C(OCc1ccccc1)*

In this experiment the test system is PA-1. Briefly: Primary qHTS to identify gynecologic anti-cancer compounds using libraries of approved drugs and bioactive compounds (AID 1345084). Also: nearly all actives have a fitted effect of over 55% in size. Conditions: Gynecologic cancer cell panel viability, ATPlite luminescence, 48 h; series mostly up to 57.5 µM. In a few lines: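 Cell viability after 48 h drug treatment, ATPlite luminescence readout; five doses.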
A general note: qHTS replaces the single test concentration by a dilution series.
`CC(C)C1CCC(CO)=CC1/C=C(\CO)C(=O)OCC1(O)CCC(C(C)C)C2C=C(C(=O)O)COC(=O)C21` (configuration not stated): the Potency entry is “inactive”.

Regarding `COC(=O)c1ccc(OC)cc1O[C@@H]1O[C@H](CO[C@@H]2OC[C@@H](O)[C@H](O)[C@H]2O)[C@@H](O)[C@H](O)[C@H]1O`, the Potency entry was “inactive”.

On to `CCNC(=O)OC1CCN(c2nncc3cc(OC)c(OC)cc23)CC1`, for which the Potency entry is “inactive”.

On to `CC1=CCC[C@@H]2[C@@](C)(CCc3ccoc3)[C@H](C(=O)O)CC[C@@]12C`, for which the Potency result was “inactive”.

On to `C=C1C(=O)O[C@@H]2C[C@]3(C)[C@@H](CCC(C)=O)[C@@H]3C[C@H]12`, for which the Potency entry was “inactive”.

As for `CCC(C)/C=C(C)/C=C/C1=CC2=C(Cl)C(=O)C(C)(OC(C)=O)C(=O)C2=CN1C(CCC(=O)O)C(=O)O` (configuration not stated), the Potency result was “inactive”.

Turning to `C=C[C@@]1(C)CCC2=C([C@H]1OC(C)=O)[C@H](OC(C)=O)CC1[C@](C)(C(=O)OC)CC[C@H](OC(C)=O)[C@]21C` (some centres not stated), the Potency result was “inactive”.

For `COc1ccc(C2C(C(=O)O)C(C(=O)O)C2c2ccc(OC)cc2O[C@@H]2O[C@H](CO)[C@@H](O)[C@H](O)[C@H]2O)c(O[C@@H]2O[C@H](CO)[C@@H](O)[C@H](O)[C@H]2O)c1` (some centres not stated), the Potency entry was “inactive”.

Take `Cc1ccccc1-n1nc(-c2c(-c3ccc(F)cc3)nn3c2NC[C@@H](CO)C3)ccc1=O`: the Potency entry is “inactive”.

For `COc1cc(C(=O)OC[C@@]2(O)CO[C@@H](O[C@H]3[C@H](Oc4ccc(O)cc4)O[C@H](CO)[C@@H](O)[C@@H]3O)[C@@H]2O)cc(OC)c1O`, the Potency result is “inactive”.

As to `CC(=O)OC/C(=C/C(=O)O)CC[C@@H]1C(CO)=CC[C@@H]2C(C)(C)CCC[C@@]12C`, the Potency entry was “inactive”.

On to `C/C=C/C=C/C(O)=C1/C(=O)[C@]2(C)C(=O)[C@@](C)(O)[C@H]1[C@H]([C@@]1(C)OC(=O)C(C)=C1O)[C@H]2C(=O)CC/C=C/C`, for which the Potency result was “inactive”.

In the case of `Cc1nc2cc(-c3cc(F)cc(C#N)c3)ccc2s1`, the Potency result was “inactive”.

On to `C=C(C)C(O)COc1ccc(CC(=O)O)cc1` (configuration not stated), for which the Potency result was “inactive”.

With `CC1(C)O[C@H]2CC(=O)OC[C@@]23C1=C(O)C(=O)[C@]1(C)C3CC[C@@]2(C)[C@H](c3ccoc3)OC(=O)[C@H]3O[C@]321` (some centres not stated), the Potency result is “inactive”.

`C[C@@H]1O[C@@H](O[C@H]2[C@H](OC(=O)[C@]34CCC(C)(C)C[C@H]3C3=CCC5[C@@]6(C)C[C@@H](O)[C@@H](O)[C@@](C)(CO)C6[C@H](O)C[C@@]5(C)[C@]3(C)CC4)OC[C@H](O)[C@@H]2O)[C@H](O)[C@H](O)[C@H]1O[C@@H]1OC[C@@H](O)[C@H](O[C@H]2O[C@H](C)[C@@H](O)[C@H](O)[C@@H]2O)[C@H]1O` (some centres not stated): the activity change, negative = cytotoxicity is 12.4% [at 11.6 µM] (inactive).

Turning to `CC(C)CC(NC(=O)OCc1ccccc1)C(=O)NC(CC(C)C)C(=O)NC(CCC(=O)O)C(=O)Nc1ccc2ccccc2c1` (stereo not drawn) (Cbz-Leu-Leu-Glu-βNA; configuration not given here), the Potency result was “inactive”.

For `CC1CC2OCC3(O)CCC(O)C(C14CC(c1ccoc1)OC4=O)C23CO` (configuration not stated), the Potency entry is “inactive”.

For the molecule `COC(=O)C(CC1(O)c2ccccc2N2C(=O)C(C)(C)N(O)C21)n1cnc2ccccc2c1=O` (configuration not stated), the Potency entry is “inactive”.

For `CC(=O)OC[C@]12[C@@H](OC(=O)c3ccoc3)C[C@@H]3[C@@H](OC(C)=O)[C@]1(OC3(C)C)[C@@](C)(O)C[C@H](OC(=O)c1ccoc1)[C@@H]2OC(=O)c1ccoc1`, the Potency result is “inactive”.

With `CC(C)c1ccc2c(c1)CCC1[C@](C)(C(=O)O)CCC[C@]21C` (some centres not stated), the Potency entry is “inactive”.

In the case of `CC[C@H]1OC(=O)[C@H](C)C(=O)[C@H](C)[C@@H](OC2O[C@H](C)C[C@H](N(C)C)[C@H]2O)[C@@H](C)C[C@@H](C)C(=O)/C=C/[C@]1(C)O` (some centres not stated), the Potency result was “inactive”.

Turning to `C=C(CCO[C@@H]1O[C@H](CO)[C@@H](O)[C@H](O)[C@H]1O)C(=O)O`, the Potency result is “inactive”.

As to `COC(=O)C1=C[C@@H](O)[C@@H](O)[C@H](O[C@@H]2O[C@H](CO)[C@@H](O)[C@H](O)[C@H]2OC(=O)/C=C/c2ccccc2)C1`, the Potency result was “inactive”.

For the molecule `COc1ccc(O[C@@H]2O[C@H](CO)[C@@H](O)[C@H](O)[C@H]2O)cc1OC`, the Potency entry was “inactive”.

For `C=CC(C)(CC/C=C(\C)C(=O)OC[C@H]1O[C@@H](OC(C)(C=C)CC/C=C(\C)C(=O)O[C@H]2[C@H](O)[C@@H](O)[C@H](OC(C)(C=C)CC/C=C(\C)C(=O)O)O[C@@H]2CO)[C@H](O)[C@@H](O)[C@@H]1O)O[C@@H]1O[C@H](CO)[C@@H](O)[C@H](O)[C@H]1O` (some centres not stated), the activity change, negative = cytotoxicity is 1.36% [at 11.6 µM] (inactive).

With `CC(C)=C1C[C@@]2(C)C(=CC1=O)CC[C@@H](O)[C@@H]2C`, the Potency entry is “inactive”.
